# Reference: PubChem BioAssay (NCATS)
# Where “and” joins values, the source holds several entries; their conditions need not be identical. Identical values can stand only once. Unmarked numbers belong to inactive results. Results filed as inconclusive are left out. For part of these data: Entries with a potency or affinity are not part of this list. Calls of active or inactive are those of the source. Unless noted, no rule for the calls is given here.
# Columns and labels:
# [1] = qHTS Assay for Identifying Gametocytocidal Compounds (AID 743244; active = well fitted curve in the direction sought with a large enough effect; an effect the other way counts as inactive or inconclusive;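 also: % is scaled to controls: 0 for no effect and ±100 for the full control effect; actives lower the fluorescent signal which means gametocytes are killed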); details: P. falciparum 3D7 stage III-V gametocytes, alamarBlue, 72 h; max response: stronger effect = lower value
# Summary of the method: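 Stage III-V P. falciparum 3D7 gametocytes, 20,000 per well, were exposed to compounds for 72 h at 37C, 5% CO2. AlamarBlue was then added for 24 h and viability was read as fluorescence at Ex 525/Em 598 nm.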
# [2] = qHTS assay for cell viability of HEK293 cells (AID 743288; active = well fitted curve in the direction sought with a large enough effect; an effect the other way counts as inactive or inconclusive; also: % is scaled to controls: 0 for no effect and ±100 for the full control effect; nearly all actives have a fitted effect of over 50% in size); details: ATP luminescence (CellTiter-Glo), 18 h; max response: stronger effect = lower value
# Summary of the method: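 Readout is luciferase-coupled ATP content (CellTiter-Glo luminescence, 30 min room temperature) as a measure of metabolically competent cells. Parental HEK293 cells were plated 5 h or more before compound addition, then treated 18 h at 37 C.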
# [3] = qHTS assay for cell viability of the p53RE-bla HCT-116 cell line (AID 743292; active = well fitted curve in the direction sought with a large enough effect; an effect the other way counts as inactive or inconclusive; also: % is scaled to controls: 0 for no effect and ±100 for the full control effect; nearly all actives have a fitted effect of over 55% in size)
# Summary of the method: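 After plating at 4,000 cells per well and a 5 h rest at 37 C, HCT-116 cells carrying p53RE-bla received test chemicals in DMSO. Sixteen hours later at 37 C, CellTiter-Glo was added and luminescence recorded following 30 min at room temperature.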
# [4] = Ebola virus entry assay, green channel fluorescence
# [5] = Ebola virus entry assay, reporter ratio channel; Channel type: primary
# [6] = Ebola virus entry assay, blue channel (ratio component)
# [7] = Immunotoxin (HA22) sensitization/mitigation study. Vehicle arm (PBS) (AID 1159510); also: potency is read from the fitted curve at half-maximal effect
# [8] = Immunotoxin (SS1P) sensitization/mitigation study. Vehicle arm (DMEM) (AID 1159513); also: potency is read from the fitted curve at half-maximal effect
structure (smiles),measurement,setting,value
Cc1cc(O)ccc1Cl,max response,[1],25.2%
same,max response,[2],-2.31%
same,Potency,[3],inactive
same,outcome,[4],inactive
same,outcome,[5],inactive
same,outcome,[6],inactive
O=C(c1ccc(Nc2nccc(-c3cc4ccccc4s3)n2)cc1)N1CCC(N2CCCC2)CC1,Potency,[7],16.6 µM (active)
COc1cc(C)c(Sc2cnc(NC(=O)c3ccc(CNC(C)C(C)(C)C)cc3)s2)cc1C(=O)N1CCN(C(C)=O)CC1 (stereo unspecified),Potency,[7],14.8 µM (active)
COc1ccc(CCN2CCN(CCCc3ccccc3)CC2)cc1OC,Potency,[7],23.5 µM (active)
CC(O)CN1CCN(CC(=O)[O-])CCN(CC(=O)[O-])CCN(CC(=O)[O-])CC1.[Gd+3] (stereo unspecified),max response,[1],1.03% and -10.9%
same,outcome,[5],inactive
same,outcome,[6],inactive
Cc1cccc(Nc2nc(N[C@@H]3CCCC[C@H]3N)ncc2C(N)=O)c1,Potency,[7],18.7 µM (active)
CNC(=O)c1ccc(N2C(=S)N(c3ccc(C#N)c(C(F)(F)F)c3)C(=O)C2(C)C)cc1F,Potency,[7],inactive
C[C@@H]1CN(CC(=O)Nc2ccc3c(c2)Cc2cccc(-c4cc(=O)cc(N5CCOCC5)o4)c2S3)C[C@H](C)O1,Potency,[7],16.6 µM (active)
CCN(CC)CCn1c(=O)c(Cc2ccc(OC)cc2)nc2ccccc21,Potency,[7],inactive
same,Potency,[8],inactive
Cn1c(=O)n(-c2ccc(C(C)(C)C#N)cc2)c2c3cc(-c4cnc5ccccc5c4)ccc3ncc21,Potency,[7],3.72 µM (active)
same,Potency,[8],0.0332 µM (active)
O=C1[C@H](Cc2ccc(O)cc2)N2C(=O)CCN(C(=O)NCc3ccccc3)[C@H]2CN1Cc1cccc2ccccc12,Potency,[7],6.62 µM (active)
same,Potency,[8],2.35 µM (active)
COc1nc(-c2ccc3c(c2)OCO3)n(-c2ccc(NC(=O)CSc3ccccc3)cc2)n1,Potency,[7],20.9 µM (active)
same,Potency,[8],inactive
COc1cc2nc(N3CCCN(C)CC3)nc(NC3CCN(Cc4ccccc4)CC3)c2cc1OC,Potency,[7],2.09 µM (active)
same,Potency,[8],13.2 µM (active)
O=C(Nc1ccc(F)c(C(F)(F)F)c1)Nc1nnc(-c2ccncc2)s1,Potency,[7],2.09 µM (active)
same,Potency,[8],5.9 µM (active)
Cc1c(CN2CCN(C(=O)C(C)C)CC2)sc2c(N3CCOCC3)nc(-c3cnc(N)nc3)nc12,Potency,[7],0.0935 µM (active)
same,Potency,[8],0.0469 µM (active)
CCOc1ccn(-c2ccc(F)cc2)c(=O)c1C(=O)Nc1ccc(Oc2ccnc(N)c2Cl)c(F)c1,Potency,[7],18.7 µM (active)
same,Potency,[8],23.5 µM (active)
Cc1nnc(C(C)C)n1C1CC2CCC(C1)N2CC[C@H](NC(=O)C1CCC(F)(F)CC1)c1ccccc1 (stereo partly specified),Potency,[7],inactive
same,Potency,[8],inactive
CN(C)C1CCN(C(=O)c2ccc(NC(=O)Nc3nc(N4CCOCC4)nc(N4CCOCC4)n3)cc2)CC1,Potency,[7],0.166 µM (active)
CC1(O)CC(c2nc(-c3ccc4ccc(-c5ccccc5)nc4c3)c3c(N)nccn23)C1 (stereo unspecified),Potency,[7],29.6 µM (active)
same,Potency,[8],18.7 µM (active)
